Records with an inconclusive call do not appear. Activity calls are given as the source filed them.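 The calls were made as follows, unless noted: active = growth inhibition above 25% in both replicates, a cutoff set 3 SD above the mean; inconclusive = above 25% in only one replicate; inactive = the rest.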

For orientation: viability means a read-out of living cells in per cent, often relative to untreated cells. Usually inhibition stands for the relative decrease from the control value, in per cent.

The nature of assay [1]: reducers of endogenous Her2 protein level, primary screen, SKBR3 breast tumor cells, AlphaScreen, ATP viability (AID 461;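 active = Her2 level under about 52% in both replicate screens, with viability over 70% of control, limit read from the data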;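 as to Her2 level: lower value means less Her2 protein in the cells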;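 as to viability: percent of carrier control wells set as 100% viability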). Conditions: 18-24 h, measured here: SKBR3 viability, ATP luminescence, at 10 µM. For orientation: Alpha assays give light when donor and acceptor beads are brought close together.
Assay [2] addresses Receptor tyrosine-protein kinase erbB-2 (Homo sapiens) (UniProt P04626). Described as above. Particulars: 18-24 h, at 10 µM, stronger effect = lower value.
Assay [3] is described as follows: SK-BR-3 cell growth inhibitors, pilot screen, 24 h, human (AID 572;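 active = viability at or below 10% of carrier control in both of two separate runs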;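 also: compound exposure lasted between 18 and 24 h rather than exactly 24 h; 100% = carrier-treated control wells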). Particulars: SK-BR-3 viability, CellTiter-Glo luminescence, at 10 µM, stronger effect = lower value. A general note: Cellular ATP, detected with luciferase, serves as a proxy for viable cell number.
Assay [4] is described as follows: HUVEC growth inhibition – cell-based, human, primary screen (AID 575;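 active = viability at or below 30% in both replicate assays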;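 also: 100% = median of untreated cell wells with 0.1% DMSO on each plate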). Particulars: HUVEC proliferation, CellTiter-Glo luminescence, 72 h; at 10 µM; stronger effect = lower value.
A short description of assay [5]: growth inhibitors of H69AR lung tumor, primary screen, human, duplicate replicates (AID 580;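 active = viability at or under a set limit in both replicates, limit being median viability minus 3 SD, cut at about 48% in these data, passing the limit was not always enough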;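 also: 100% = mean luminescence of untreated wells and 0% = no signal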). Particulars: H69AR lung tumor cells viability, ATP luminescence, 72 h; at 10 µM; stronger effect = lower value.
Assay [6] can be described thus: reversal of MRP1-mediated doxorubicin resistance, pilot screen, H69AR cells, doxorubicin co-treatment (AID 601;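 active = viability loss from added drug above about 55%, and viability with drug at most 40%, in both replicates, limit read from the data, passing the limit was not always enough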). Particulars: CellTiter-Glo, 72 h, at 10 µM; for differential viability (reversal): stronger effect = higher value.
Assay [7] in a line: 384-well plate pilot, post-Golgi transport modulator project, inhibition of yeast transport mutant growth (AID 636; in the data active = inhibition above about 31%). Conditions: absorbance 615 nm, about 18 h, stronger effect = higher value.
The nature of assay [8]: growth suppression of yeast trafficking mutant, preliminary HTS, modulators of trafficking downstream of Golgi apparatus project, 1536-format plate, OD 615 nm (AID 637; in the data active = inhibition above about 30%). Conditions: yeast transport mutant growth, absorbance 615 nm, 18 h; stronger effect = higher value.
Assay [9] can be described thus: OD615 S. cerevisiae growth inhibition, permissive medium, pilot counter-assay, permissive growth control for S. cerevisiae lifespan shortening project (AID 705). Conditions: OD615, 24 h, at 10 µM, stronger effect = higher value.
Assay [10] in a line: Restrictive medium S. cerevisiae growth inhibition, OD615, pilot screen of yeast lifespan reduction project, restrictive growth control (AID 706;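 active = growth inhibition above a set limit, 3 SD over mean compound inhibition, in both replicates, cut at about 43% in these data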;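 also: modified DeaD lifespan yeast strain shifted to restrictive glucose medium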). Particulars: OD615, 48 h, at 10 µM, stronger effect = higher value.
Assay [11] can be described thus: viability gain of MRP-1-high H69AR cells under doxorubicin, pilot screen, MRP-1 activator project, CellTiter-Glo, duplicate (AID 807;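 active = viability increase at or above a cutoff of the median across tested compounds plus 3 SD, cut at about 8.5% in these data, passing the limit was not always enough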;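 also: compound pretreatment 18-22 h then 72 h combined with doxorubicin; 0% = doxorubicin alone and 100% = vehicle without doxorubicin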). Conditions: H69AR viability with doxorubicin, CellTiter-Glo luminescence; at 10 µM; stronger effect = higher value.
A short description of assay [12]: growth suppression of beta-catenin knockout HCT116, pilot screen, human colon tumor cells (AID 823;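 active = cell viability at or below a set limit in both duplicate runs, the limit being the all-compound median minus 4 SD, cut at about 23% in these data, passing the limit was not always enough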;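 also: 0% = wells killed by 20 µM Hyamine and 100% = untreated DMSO cell wells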). Particulars: CellTiter-Glo, 60 h, at 10 µM, stronger effect = lower value.
Assay [13] can be described thus: growth suppression of PTEN-deleted HCT116, pilot screen, cell-based, HCT116 clonal line, CellTiter-Glo (AID 824;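 active = viability at or below 27.92% in each of two runs, the all-compound median minus 4 SD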;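 also: 0% = 20 µM Hyamine control and 100% = vehicle cell control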). Particulars: 60 h, at 10 µM, stronger effect = lower value.
Assay [14] is described as follows: inhibitors of the yeast RAM network, pilot screen, dse1pr::URA3 reporter, 5-FOA selection (AID 869;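 active = inhibition over a set limit, the all-compound mean plus 3 SD, in both replicate runs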;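 also: 0% = DMSO wells with no growth and 100% = 10 µM 1-NA-PP1 with full growth; RAM network block rescues cells from 5-FOA so hits raise OD615 growth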). Conditions: S. cerevisiae dse1pr::URA3 5-FOA growth, OD615, 2 d; at 10 µM; stronger effect = higher value; strain carries analog-sensitive mutant Cbk1 kinase.
Assay [15] in a line: RAM signaling pathway blockade in yeast – S. cerevisiae, Pdr1DBD-CYC8 efflux-inhibited sensitized strain, primary screen (AID 1298;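 active = RAM network inhibition above 8.4% in each of two replicates, 3 SD over the compound average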;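 also: 0% = DMSO untreated cells without growth and 100% = 10 µM 1-NA-PP1 full growth; higher means more yeast growth rescued from 5-FOA killing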). Particulars: S. cerevisiae cbk1-as DSE1-URA3 strain, 5-FOA growth OD615, 2 d; at 50 µM; stronger effect = higher value.
The mark [16] stands for this setting: H69AR cells + 2 uM doxorubicin, measured here: viability with 2 uM doxorubicin, stronger effect = lower value.
Where [17] appears, read: H69AR cells, compound alone cytotoxicity.

Chain of Receptor tyrosine-protein kinase erbB-2 (Homo sapiens) (P04626 whole entry, looked up): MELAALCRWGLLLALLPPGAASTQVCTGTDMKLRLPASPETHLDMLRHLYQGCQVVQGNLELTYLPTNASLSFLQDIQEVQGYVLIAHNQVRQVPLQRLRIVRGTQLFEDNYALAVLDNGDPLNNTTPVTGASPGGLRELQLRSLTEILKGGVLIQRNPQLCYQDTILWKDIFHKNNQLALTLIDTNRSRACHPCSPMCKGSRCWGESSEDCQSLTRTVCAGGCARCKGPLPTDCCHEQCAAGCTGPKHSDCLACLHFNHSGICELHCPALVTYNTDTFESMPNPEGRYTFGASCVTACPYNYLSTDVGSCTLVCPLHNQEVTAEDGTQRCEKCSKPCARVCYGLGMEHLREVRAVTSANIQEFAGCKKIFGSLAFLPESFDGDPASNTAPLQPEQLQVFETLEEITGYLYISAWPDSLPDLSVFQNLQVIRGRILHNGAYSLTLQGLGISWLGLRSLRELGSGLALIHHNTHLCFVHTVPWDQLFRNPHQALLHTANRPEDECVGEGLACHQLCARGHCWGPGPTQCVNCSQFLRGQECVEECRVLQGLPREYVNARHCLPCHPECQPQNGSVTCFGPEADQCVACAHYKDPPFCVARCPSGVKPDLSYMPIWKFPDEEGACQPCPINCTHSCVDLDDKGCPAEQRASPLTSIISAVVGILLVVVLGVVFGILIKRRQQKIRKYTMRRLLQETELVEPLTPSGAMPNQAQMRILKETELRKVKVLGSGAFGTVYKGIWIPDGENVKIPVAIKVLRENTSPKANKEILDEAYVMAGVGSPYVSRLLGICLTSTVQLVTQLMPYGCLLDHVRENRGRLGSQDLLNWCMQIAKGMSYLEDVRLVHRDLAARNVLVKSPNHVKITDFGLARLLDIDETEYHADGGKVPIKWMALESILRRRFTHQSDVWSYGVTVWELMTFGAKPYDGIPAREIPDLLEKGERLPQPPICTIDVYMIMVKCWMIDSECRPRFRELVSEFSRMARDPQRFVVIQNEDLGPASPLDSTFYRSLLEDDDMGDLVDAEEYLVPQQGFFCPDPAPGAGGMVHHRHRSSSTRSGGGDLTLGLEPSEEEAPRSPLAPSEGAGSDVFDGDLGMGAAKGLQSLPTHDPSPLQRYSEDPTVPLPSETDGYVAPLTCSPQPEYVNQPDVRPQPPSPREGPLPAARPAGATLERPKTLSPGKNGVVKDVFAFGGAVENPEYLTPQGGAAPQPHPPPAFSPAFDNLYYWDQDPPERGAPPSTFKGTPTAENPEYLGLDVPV

With `Cn1c(=O)c2c(nc(SCCCC#N)n2Cc2c(F)cccc2Cl)n(C)c1=O`, the viability was 102% in assay [1]; 102% (inactive) in assay [3]; 91.8% (inactive) in assay [4]; 77.3% (inactive) in assay [5]; 15.9% in assay [6] (setting [16]); 77.3% in assay [6] (setting [17]). Moreover, the viability in assay [12] was 89.2% (inactive); in [13], 86.1% (inactive). In addition, the Her2 level in assay [2] is 108% (inactive). In assay [6] (H69AR cells + 2 uM doxorubicin), the differential viability (reversal) is 61.3% (active). The inhibition in [7] was -1.33% (inactive); in assay [8], 1.17% (inactive); in [14] it was 3.15% (inactive). The growth inhibition in assay [9] was -13.5% (inactive); in [10], 5.36% (inactive). Further, in assay [11], the viability increase is -4.16% (inactive). In assay [15], the RAM network inhibition is 4.98% (inactive).

Regarding `O=C(Nc1cccc(Cl)c1)N1CCN(Cc2ccccc2)CC1`, the viability in [1] was 98.5%; in assay [3], 98.5% (inactive); in assay [4], 103% (inactive); in assay [5], 84.2% (inactive); in assay [6] (setting [16]), 78.7%; in assay [6] (setting [17]) it was 84.2%. Also, the viability in [12] was 92.1% (inactive); in assay [13] it was 86.4% (inactive). In addition, the Her2 level in [2] was 99% (inactive). The differential viability (reversal) in [6] (H69AR cells + 2 uM doxorubicin) was 5.49% (inactive). For the same molecule, the inhibition in assay [7] is -6% (inactive); in assay [8] it was -0.49% (inactive); in assay [14], 1.24% (inactive). Besides, the results for the growth inhibition in assay [9] and in assay [10] were -4.47% (inactive) and -8.27% (inactive), respectively. In addition, the viability increase in assay [11] is -1.11% (inactive). Further, the RAM network inhibition in assay [15] is 3.81% (inactive).

Regarding `CCn1cc(C2=NOC(C(=O)Nc3c(C)nn(Cc4ccc(F)cc4)c3C)C2)c(C)n1` (stereo not given), the viability in assay [1] was 76.5%; in assay [3], 76.5% (inactive); in [4] it was 86.2% (inactive); in assay [5] it was 88.2% (inactive); in [6] (setting [16]), 87.1%; in assay [6] (setting [17]) it was 88.2%. In addition, the viability was 95.2% (inactive) in [12] and 103% (inactive) in assay [13]. Besides, in [2], the Her2 level was 86.5% (inactive). For the same molecule, the differential viability (reversal) in assay [6] (H69AR cells + 2 uM doxorubicin) is 1.12% (inactive). Also, the inhibition was -1.41% (inactive) in [7], 1.67% (inactive) in assay [8] and 1.9% (inactive) in assay [14]. In addition, the growth inhibition is -11.1% (inactive) in [9] and 2.07% (inactive) in [10]. Moreover, the viability increase in [11] is 1.43% (inactive). In addition, the RAM network inhibition in assay [15] was 1.61% (inactive).

`N#Cc1ccc(-c2csc(NC(=O)C3CC3)n2)cc1`: the viability in assay [1] is 95.5%; in [3], 95.5% (inactive); in assay [4] it was 109% (inactive); in assay [5], 91.9% (inactive); in [6] (setting [16]), 85.1%; in assay [6] (setting [17]), 91.9%. The viability in assay [12] is 103% (inactive); in assay [13], 88.9% (inactive). For the same molecule, in assay [2], the Her2 level is 91% (inactive). Also, in assay [6] (H69AR cells + 2 uM doxorubicin), the differential viability (reversal) is 6.75% (inactive). Besides, the inhibition in [7] was -2.93% (inactive); in [8], 0.16% (inactive); in [14] it was 2.53% (inactive). Besides, the growth inhibition was -18.1% (inactive) in assay [9] and -2.02% (inactive) in assay [10]. Also, in assay [11], the viability increase was 3.47% (inactive). The RAM network inhibition in assay [15] was 4.29% (inactive).

With `COc1ccc(-n2c(Cc3cccn3C)nnc2SCC(=O)Nc2ccccc2)cc1`, the viability was 88.5% in assay [1]; 88.5% (inactive) in assay [3]; 99% (inactive) in assay [4]; 82.2% (inactive) in [5]; 88.9% in assay [6] (setting [16]); 82.2% in assay [6] (setting [17]). In addition, the viability in [12] is 99.5% (inactive); in assay [13] it was 85.3% (inactive). The Her2 level in assay [2] was 104% (inactive). In addition, the differential viability (reversal) in assay [6] (H69AR cells + 2 uM doxorubicin) is -6.77% (inactive). Besides, the inhibition in assay [7] was -5.87% (inactive); in assay [8] it was 4% (inactive); in assay [14], 2.68% (inactive). For the same molecule, the growth inhibition in [9] is 1.29% (inactive); in assay [10], 15.6% (inactive). Further, the viability increase in assay [11] is -2.51% (inactive). Further, the RAM network inhibition in assay [15] was 2.14% (inactive).

On to `Cc1ccc(C)n1-n1c(C)nc2sc(-c3ccccc3)cc2c1=O`, for which the viability in [1] is 89%; in assay [3] it was 89% (inactive); in [4] it was 80.3% (inactive); in assay [5], 81.9% (inactive); in [6] (setting [16]), 90.8%; in assay [6] (setting [17]), 81.9%. Besides, the viability was 54.6% (inactive) in assay [12] and 61% (inactive) in [13]. Besides, the Her2 level in assay [2] was 106% (inactive). Moreover, the differential viability (reversal) in [6] (H69AR cells + 2 uM doxorubicin) was -8.97% (inactive). Besides, the inhibition in [7] is -0.38% (inactive); in assay [8] it was 2.67% (inactive); in assay [14], 0.52% (inactive). Further, the growth inhibition is -3.25% (inactive) in assay [9] and -27.4% (inactive) in [10]. The viability increase in [11] is 1.12% (inactive). In addition, the RAM network inhibition in assay [15] was 9.68% (inactive).

In the case of `CCCNC(=O)C1CCN(S(=O)(=O)c2ccc3nc4c(c(C(=O)O)c3c2)CCCCC4)CC1`, the viability in [1] is 99%; in assay [3], 99% (inactive); in [4], 105% (inactive); in assay [5] it was 98.7% (inactive); in assay [6] (setting [16]), 96.6%; in assay [6] (setting [17]), 98.7%. Also, the viability in assay [12] is 108% (inactive); in assay [13], 103% (inactive). The Her2 level in [2] is 92% (inactive). The differential viability (reversal) in assay [6] (H69AR cells + 2 uM doxorubicin) is 2.09% (inactive). The inhibition is -1.87% (inactive) in [7], 8.36% (inactive) in assay [8] and 2.09% (inactive) in assay [14]. The growth inhibition in [9] is 2.08% (inactive); in assay [10] it was -0.39% (inactive). For the same molecule, the viability increase in [11] was 1.14% (inactive). In assay [15], the RAM network inhibition was 7.93% (inactive).

With `CC(C)CCn1c(NCCc2ccccc2)nc2c1c(=O)n(C)c(=O)n2C`, the viability was 80% in [1]; 80% (inactive) in assay [3]; 50.8% (inactive) in assay [4]; 81.8% (inactive) in [5]; 82.1% in assay [6] (setting [16]); 81.8% in [6] (setting [17]). Besides, the viability was 57.1% (inactive) in assay [12] and 57.4% (inactive) in [13]. In [2], the Her2 level was 57.5% (inactive). Moreover, in assay [6] (H69AR cells + 2 uM doxorubicin), the differential viability (reversal) is -0.235% (inactive). The inhibition in assay [7] is -2.93% (inactive); in [8], 2.17% (inactive); in assay [14] it was 1.94% (inactive). Also, the growth inhibition in assay [9] is -0.96% (inactive); in assay [10], 8.48% (inactive). For the same molecule, the viability increase in assay [11] is -2.21% (inactive). The RAM network inhibition in assay [15] is -0.32% (inactive).

With `COc1ccc(CN2C(=O)CN=C2Nc2ccc(C)cc2C)cc1`, the viability in [1] is 85%; in assay [3] it was 85% (inactive); in [4], 103% (inactive); in [5] it was 84.9% (inactive); in assay [6] (setting [16]), 77.8%; in [6] (setting [17]), 84.9%. Besides, the viability in assay [12] is 101% (inactive); in assay [13], 89.4% (inactive). For the same molecule, the Her2 level in [2] is 91% (inactive). In assay [6] (H69AR cells + 2 uM doxorubicin), the differential viability (reversal) is 7.04% (inactive). Also, the inhibition in [7] is -3.82% (inactive); in [8], -0.73% (inactive); in assay [14] it was 3.82% (inactive). Also, the growth inhibition in assay [9] is -7.07% (inactive); in assay [10], -12.2% (inactive). Besides, the viability increase in [11] was -1.49% (inactive). Further, the RAM network inhibition in [15] was 5.11% (inactive).

Consider `O=S(=O)(c1ccccc1)N1CCN(S(=O)(=O)c2ccccc2)C1`, for which the viability in assay [1] was 83.5%; in assay [3], 83.5% (inactive); in assay [4] it was 97.5% (inactive); in assay [5], 95.8% (inactive); in assay [6] (setting [16]), 88.7%; in [6] (setting [17]), 95.8%. Also, the figures for the viability in [12] and in [13] were 93.8% (inactive) and 93.5% (inactive), respectively. Further, in [2], the Her2 level was 102% (inactive). The differential viability (reversal) in assay [6] (H69AR cells + 2 uM doxorubicin) is 7.07% (inactive). Besides, the inhibition was -3.21% (inactive) in [7], -4.5% (inactive) in [8] and -0.14% (inactive) in [14]. The results for the growth inhibition in assay [9] and in assay [10] were -7.65% (inactive) and 6.15% (inactive), respectively. Also, the viability increase in [11] is -1.27% (inactive). The RAM network inhibition in assay [15] is 3.22% (inactive).

The values above are taken from PubChem BioAssay.
